Columns and labels:
Conditions in all cases: concentration: 1 μM, replicates: in singlicate; n = 1
PIK3CG = tested on: PIK3CG
PIK4CB = tested on: T1, PIK4CB
T1 construct: gene PI4KB

PIKFYVE = tested on: PIKFYVE
PIM1 = tested on: PIM1
PIM2 = tested on: PIM2
PIM3 = tested on: PIM3
PIP5K1A = tested on: PIP5K1A
PIP5K1C = tested on: PIP5K1C
PIP5K2B = tested on: PIP5K2B
PIP5K2C = tested on: T2, PIP5K2C
T2 construct: gene PIP4K2C

PKAC-alpha = tested on: T3, PKAC-alpha
T3 construct: gene PRKACA

PKAC-beta = tested on: T4, PKAC-beta
T4 construct: gene PRKACB

PKMYT1 = tested on: PKMYT1
PKN1 = tested on: PKN1
PKN2 = tested on: PKN2
PLK1 = tested on: PLK1
PLK2 = tested on: PLK2
PLK3 = tested on: PLK3
PLK4 = tested on: PLK4
PRKCD = tested on: PRKCD
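Further: KINOMEscan kinase panel screen.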

| SMILES | %Inh (PIK3CG) [%] | %Inh (PIK4CB) [%] | %Inh (PIKFYVE) [%] | %Inh (PIM1) [%] | %Inh (PIM2) [%] | %Inh (PIM3) [%] | %Inh (PIP5K1A) [%] | %Inh (PIP5K1C) [%] | %Inh (PIP5K2B) [%] | %Inh (PIP5K2C) [%] | %Inh (PKAC-alpha) [%] | %Inh (PKAC-beta) [%] | %Inh (PKMYT1) [%] | %Inh (PKN1) [%] | %Inh (PKN2) [%] | %Inh (PLK1) [%] | %Inh (PLK2) [%] | %Inh (PLK3) [%] | %Inh (PLK4) [%] | %Inh (PRKCD) [%] |
| --- | --- | --- | --- | --- | --- | --- | --- | --- | --- | --- | --- | --- | --- | --- | --- | --- | --- | --- | --- | --- |
| CN1C(=O)C(Nc2cc(Cl)c(O)c(Cl)c2)=C(c2ccc(Cl)cc2)C1=O [SB-404321] | 10 | 36 | 24 | 0 | 0 | 0 | 0 | 27 | 0 | 30 | 0 | 0 | 0 | 0 | 0 | 0 | 0 | 0 | 0 | 0 |
| Nc1ncnc2c1ncn2-c1cccc(F)c1 [SKF-97560] | 14 | 14 | 17 | 1 | 18 | 0 | 6 | 0 | 9 | 0 | 21 | 0 | 0 | 4 | 0 | 34 | 22 | 25 | 9 | 1 |
| O=C(Nc1ccc2c(c1)OCO2)NC1CCN(c2ccnc(NCc3ccc(F)cc3)n2)CC1 [GSK1379859] | 0 | 2 | 0 | 8 | 0 | 0 | 0 | 19 | 2 | 0 | 12 | 0 | 0 | 0 | 0 | 0 | 0 | 0 | 9 | 7 |
| Nc1nccc2scc(-c3ccc4c(c3)CCN4C(=O)Cc3ccccc3)c12 [GSK2576924] | 5 | 20 | 0 | 20 | 0 | 3 | 3 | 29 | 15 | 13 | 8 | 0 | 1 | 0 | 0 | 6 | 1 | 0 | 6 | 0 |
| CCCNC(=O)Nc1ccc(Oc2ncnc3ccn(C)c23)cc1 | 12 | 0 | 0 | 0 | 5 | 0 | 0 | 17 | 47 | 27 | 0 | 0 | 0 | 0 | 0 | 0 | 28 | 15 | 18 | 33 |
| FC(F)(F)c1ccc(-c2ncn(CCCN3CCOCC3)c2-c2ccncc2)cc1 [SB-217780] | 34 | 0 | 0 | 15 | 0 | 13 | 0 | 36 | 0 | 27 | 0 | 10 | 0 | 43 | 48 | 5 | 0 | 0 | 3 | 87 |
| Cl.c1ccc(Cn2cnc3cc(Nc4ncnc5ccccc45)ccc32)cc1 [GW272142] | 0 | 0 | 6 | 0 | 0 | 0 | 0 | 38 | 0 | 17 | 0 | 0 | 0 | 0 | 0 | 0 | 0 | 0 | 0 | 0 |
| Cc1nn2c(=O)cc(N3CCOCC3)nc2n1Cc1cccc(Cl)c1Cl [GSK2342769] | 69 | 0 | 62 | 0 | 0 | 0 | 0 | 12 | 5 | 1 | 7 | 7 | 1 | 36 | 0 | 5 | 0 | 0 | 0 | 0 |
| O=C(Nc1n[nH]c2nc(-c3ccccc3)c(Br)cc12)C1CC1 [SB-708998] | 0 | 0 | 0 | 4 | 0 | 0 | 0 | 14 | 33 | 0 | 0 | 2 | 8 | 21 | 0 | 10 | 0 | 0 | 2 | 0 |
| Nc1nc(-c2ccccc2F)c(-c2ccnc3ccccc23)s1 [GW560459] | 0 | 0 | 0 | 0 | 0 | 3 | 13 | 46 | 4 | 59 | 0 | 3 | 0 | 3 | 0 | 2 | 0 | 0 | 0 | 0 |
| OCCCNc1nccc(-c2c(-c3cccc(C(F)(F)F)c3)nn3cc(C(F)(F)F)ccc23)n1 [GW630813] | 0 | 0 | 0 | 9 | 0 | 0 | 30 | 66 | 2 | 38 | 0 | 0 | 0 | 0 | 0 | 0 | 0 | 0 | 12 | 0 |
| COc1cc2ncn(-c3cc(OCCCc4ccccc4)c(C(N)=O)s3)c2cc1OC [GSK205189] | 0 | 0 | 0 | 0 | 0 | 0 | 0 | 69 | 0 | 9 | 0 | 5 | 0 | 0 | 16 | – | 98.2 | 92.3 | 0 | 0 |
| COc1cc2nccc(Nc3cccc(Oc4ccccc4)c3)c2cc1OC.Cl [GW284543] | 0 | 0 | 29 | 0 | 0 | 0 | 0 | 48 | 18 | 8 | 0 | 10 | 0 | 0 | 0 | 0 | 0 | 0 | 0 | 5 |
| Cc1nnc(-c2ccc(C)c(-c3ccc(C(=O)O)cc3)c2)o1 [GW608005] | 0 | 0 | 0 | 18 | 0 | 0 | 0 | 6 | 0 | 0 | 0 | 0 | 0 | 28 | 0 | 0 | 0 | 0 | 0 | 0 |
| COc1cc(OC)cc(-c2cc3cnc(N)nc3nc2NC(=O)NC(C)(C)C)c1 | 5 | 0 | 44 | 0 | 0 | 0 | 37 | 0 | 0 | 0 | 0 | 0 | 0 | 0 | 22 | 0 | 0 | 0 | 0 | 0 |
| Cc1nc(N(C)[C@H]2CN(C(=O)CC#N)CC[C@H]2C)c2cc[nH]c2n1 | 0 | 0 | 2 | 0 | 0 | 0 | 0 | 0 | 0 | 0 | 17 | 0 | 4 | 0 | 12 | 0 | 5 | 0 | 0 | 2 |
| COc1ccc(-c2cc3c(C)nc(N)nc3n([C@H]3CC[C@H](O)CC3)c2=O)cn1 | 100 | 93.9 | 45 | 5 | 0 | 6 | 2 | 0 | 2 | 38 | 0 | 0 | 32 | 0 | 10 | 0 | 0 | 0 | 0 | 0 |
| O=C(NCCNc1ccnc(Nc2ccc(F)cc2)n1)Nc1ccc2c(c1)OCO2 [GSK1379882] | 10 | 17 | 8 | 21 | 0 | 11 | 7 | 66 | 0 | 24 | 0 | 0 | 0 | 23 | 0 | 4 | 0 | 0 | 4 | 0 |
| CCS(=O)c1ccc(-c2coc3ccc(-c4nnc(C)o4)cc23)cc1 (stereo not drawn) | 0 | 19 | 3 | 6 | 27 | 11 | 0 | 13 | 0 | 93 | 0 | 18 | 0 | 0 | 16 | 0 | 0 | 14 | 5 | 4 |
| COc1cccc(C2=C(N(C)c3ccccc3)C(=O)NC2=O)c1 [SB-334865] | 0 | 0 | 2 | 0 | 0 | 0 | 0 | 70 | 6 | 30 | 0 | 0 | 1 | 0 | 0 | 0 | 0 | 0 | 17 | 0 |
